Hit rate of the full screen: of about 340,000 compounds, about 730 (0.21%) were called active.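 How the source made its calls: active means inhibition above the mean over all tested compounds plus 3 SD (cut at about 21% in these data); inactive means the rest.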 The entries come from a sample that favours actives as a whole.

In the assay the target is Toll-like receptor 9 (Homo sapiens) + Myeloid differentiation primary response protein MyD88 (Homo sapiens) (UniProt Q9NR96+Q99836). Put plainly: inhibitors of TLR9-MyD88 association in cells, primary screen, cell-based, CHO, BLA complementation, fluorescence (AID 504734).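 Further: 0% = DMSO only wells and 100% = clavulanate BLA inhibitor control wells.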 Particulars: CHO BLA complementation TLR9-MyD88, CCF4 FRET ratio; at 4.98 µM; active compounds read high.
Chain of Toll-like receptor 9 (Homo sapiens) + Myeloid differentiation primary response protein MyD88 (Homo sapiens) (Q99836 whole entry, looked up): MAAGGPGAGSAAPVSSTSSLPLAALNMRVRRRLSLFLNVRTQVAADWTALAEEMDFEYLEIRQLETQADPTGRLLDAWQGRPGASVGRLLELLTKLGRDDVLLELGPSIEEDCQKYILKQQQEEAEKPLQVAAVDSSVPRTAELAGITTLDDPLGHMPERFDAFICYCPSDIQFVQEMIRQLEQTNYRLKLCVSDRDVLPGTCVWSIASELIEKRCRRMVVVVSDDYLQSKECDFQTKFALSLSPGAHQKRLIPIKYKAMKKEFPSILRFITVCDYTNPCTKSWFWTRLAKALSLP
Chain of Toll-like receptor 9 (Homo sapiens) + Myeloid differentiation primary response protein MyD88 (Homo sapiens) (Q9NR96 whole entry, looked up): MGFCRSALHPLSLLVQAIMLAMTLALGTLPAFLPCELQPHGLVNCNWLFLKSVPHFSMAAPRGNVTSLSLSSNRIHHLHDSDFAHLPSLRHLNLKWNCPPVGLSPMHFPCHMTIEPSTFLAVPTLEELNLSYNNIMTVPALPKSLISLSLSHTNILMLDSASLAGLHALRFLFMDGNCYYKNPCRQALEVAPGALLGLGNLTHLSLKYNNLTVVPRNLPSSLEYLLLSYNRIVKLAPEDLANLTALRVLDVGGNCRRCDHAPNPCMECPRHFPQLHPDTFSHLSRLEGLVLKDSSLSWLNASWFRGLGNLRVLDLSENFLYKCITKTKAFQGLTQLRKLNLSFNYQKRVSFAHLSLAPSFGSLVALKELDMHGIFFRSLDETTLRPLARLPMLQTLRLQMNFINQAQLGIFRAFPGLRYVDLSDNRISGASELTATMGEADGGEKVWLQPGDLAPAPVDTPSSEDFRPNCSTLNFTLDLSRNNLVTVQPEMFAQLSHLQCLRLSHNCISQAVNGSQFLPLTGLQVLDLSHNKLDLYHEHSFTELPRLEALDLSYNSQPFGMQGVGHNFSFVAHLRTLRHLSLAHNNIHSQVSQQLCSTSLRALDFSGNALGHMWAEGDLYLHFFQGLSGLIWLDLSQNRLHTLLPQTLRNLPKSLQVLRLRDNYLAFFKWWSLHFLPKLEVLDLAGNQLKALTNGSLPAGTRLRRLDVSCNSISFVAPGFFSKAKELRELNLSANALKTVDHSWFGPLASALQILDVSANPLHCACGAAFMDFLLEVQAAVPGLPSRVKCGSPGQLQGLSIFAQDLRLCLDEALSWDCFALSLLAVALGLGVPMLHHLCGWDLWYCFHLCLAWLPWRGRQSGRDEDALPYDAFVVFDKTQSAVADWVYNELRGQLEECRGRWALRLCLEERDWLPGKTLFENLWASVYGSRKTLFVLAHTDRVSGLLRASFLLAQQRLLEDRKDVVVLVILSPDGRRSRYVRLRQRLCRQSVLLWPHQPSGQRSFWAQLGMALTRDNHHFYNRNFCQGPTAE
For the compound `COc1cc(/C=C2\CCCc3c2nc2ccccc2c3C(=O)O)cc(Cl)c1O`, the inhibition is -7.09% (inactive).
Next, `CSc1ncccc1C(=O)N1CCCC(Nc2ccc(F)c(F)c2)C1` (stereo unspecified): -7.83% (inactive); `Cc1ccc(S(=O)(=O)N2C[C@]3(O)C[C@@H]4C(=O)N(c5ccccc5)C(=O)[C@@H]4C[C@]3(OC(=O)NC3CC3)C2)cc1`: -0.67% (inactive); `CCc1ccccc1NC(=O)CN1CCN(C(=O)c2cc(C3CC3)nn2-c2ccccc2)CC1`: -43.9% (inactive).
As for `COc1ccc(-c2nc3cnccn3c2NC(C)(C)CC(C)(C)C)cc1O`, the inhibition was -0.94% (inactive).
Next, `Cc1cc(C)c2c(=O)n3c(nc2c1)C(CC(C)C)NC(=O)c1cc2ccccc2cc1-3` (stereo unspecified): 9.57% (inactive); `COc1ccc(-c2c(C#N)cnc(C)c2C)c(O)c1OC`: -8.05% (inactive).
Next, `CCN(CC)C(=O)C1=C(C)N(Cc2ccc(OC)cc2)C(=O)C(CC(=O)NCCCCc2ccccc2)C1` (stereo unspecified): -3.92% (inactive); `COC(=O)N(C)C[C@@H]1OCc2cnnn2CCCC(=O)N([C@@H](C)CO)C[C@@H]1C`: -7.29% (inactive).
Next, `CN1CN(C)c2ccc([N+](=O)[O-])c3cccc1c23`: -8.31% (inactive); `COc1ccc(-c2nn(-c3ccccc3)cc2/C=N/Nc2ccccn2)cc1OC`: 27.6% (active); `Cc1ccc(S(=O)(=O)N2CCCCC2)cc1NC(=O)CCNC(=O)c1ccccc1Cl`: -7.91% (inactive).
As for `CC1(C)OC(=O)C2=C(CC(c3ccccc3)OC2CCc2ccccc2)O1` (stereo unspecified), the inhibition is -19.4% (inactive).
For `O=S(=O)(c1cccc(C(F)(F)F)c1)N1c2ccccc2-n2cccc2C1c1cccnc1` (stereo unspecified) the value was 2.97% (inactive).
For `Nc1cccc2c1C(=O)N(Cc1nnc(-c3ccccc3Br)o1)C2=O`, the inhibition was 21.2% (active).
Next, `O=C1NC(Cc2ccccc2)c2nc3ccc(Br)cc3c(=O)n2-c2cc3ccccc3cc21` (stereo unspecified): 4.34% (inactive); `COc1ccc(-c2cc(-c3ccc(N)cc3)nc(N)c2C#N)cc1OC`: -1.14% (inactive).
Next, `CC1C(=O)N(Cc2cn(Cc3ccco3)nn2)CCS(=O)(=O)N1Cc1ccc(-c2cccc(CO)c2)cc1` (stereo unspecified): -1.07% (inactive).
For `Nc1cc(C(=O)N2CCN(c3ccccc3Cl)CC2)ccc1N1CC2CC(C1)c1cccc(=O)n1C2` (stereo unspecified), the inhibition is -8.79% (inactive).
For `COc1ccc(-c2cc(C(F)(F)F)nc(S(C)(=O)=O)n2)cc1OC` the value was 27.6% (active).
For `CNC(=S)NNC(=O)c1sccc1OCc1ccccc1` the value was -6.12% (inactive).
For `Nc1nnc(SCC(=O)Nc2ccc3nc(SCC(=O)Nc4ccccc4)sc3c2)s1` the value was 0.67% (inactive).
With `CN1OC[C@@H]2CN[C@H](c3ccc(-c4ccccc4)cc3)C[C@@H]21`, the inhibition is 8.78% (inactive).
For `S=C(NN=Cc1ccccn1)Nc1ccccn1` the value was 10.2% (inactive); for `Cc1[nH]c2ccccc2c1C(=O)C(=O)NCc1nnnn1-c1cccc(F)c1`, 7.75% (inactive).
Next, `NC(=O)CSc1nnc(-c2cccc(S(=O)(=O)N3CCOCC3)c2)o1`: 10.4% (inactive); `Cc1cc(Cl)ccc1C(=O)C1CCCN(C(=O)c2ccc3c(c2)OCO3)C1` (stereo unspecified): -4.99% (inactive).
For `O=C(NCCc1cccc(F)c1)C1CC(O)CN1C(=O)Nc1ccccc1` (stereo unspecified) the value was -5.73% (inactive); for `COc1ccc(-c2ccc(Nc3ccc(S(=O)(=O)N4CCCC4)cc3)nn2)cc1OC`, -1.95% (inactive); for `COc1cc(C=NC2CCCCC2)ccc1O`, -10.8% (inactive).
In the case of `O=C(COC(=O)/C=C/c1ccc(Cl)cc1)NC1CCS(=O)(=O)C1` (stereo unspecified), the inhibition is -13.5% (inactive).
Next, `COc1cc(/C=C(\C#N)c2nc3c(s2)CC(C)CC3)ccc1O` (stereo unspecified): 21.5% (active); `CC1CC(C)CN(S(=O)(=O)c2cccc(C(=O)N3C(=O)c4cccc(N)c4C3=O)c2)C1` (stereo unspecified): -15.2% (inactive).
For `CCN(Cc1ccncc1)C(=S)Nc1ccccc1C` the value was 3.02% (inactive); for `C[C@H]1CN([C@@H](C)CO)S(=O)(=O)c2ccc(Br)cc2O[C@H]1CN(C)C(=O)c1cnccn1`, 5.72% (inactive); for `CSc1nnc(NC(=O)c2nc(S(=O)(=O)Cc3ccc(C)cc3)ncc2Cl)s1`, 4.24% (inactive).
On to `Cc1cc(C)nc(SCc2ccccc2C#N)n1`, for which the inhibition was 23.9% (active).
Next, `CC1(c2cccc(Br)c2)NC(=O)N(CC(=O)NCCC2=CCCCC2)C1=O` (stereo unspecified): 3.69% (inactive); `O=[N+]([O-])c1ccc(N/N=C/c2ccccc2)cc1`: 21.1% (active); `COc1ccccc1C(=O)NC(=S)Nc1ccc(N2CCOCC2)cc1`: -9.36% (inactive).
Next, `C[C@H](CO)N1C[C@H](C)[C@H](CN(C)C(=O)c2ccncc2)OCc2ccccc2-c2c(n(C)c3ccccc23)C1=O`: 7.41% (inactive).
`COc1ccccc1/C=C/C(=O)OCC(=O)NC1CCCCCC1`: the inhibition was 22.6% (active).
For `Cc1cc(OCC(=O)Nc2nccs2)c2c(C)c(C)c(=O)oc2c1` the value was -3.81% (inactive); for `CCOC(=O)c1c(NC(=S)SC)sc(C(=O)N2CCc3ccccc3C2)c1C`, -0.74% (inactive).
Turning to `O=C(NCCN1CCOCC1)C1CCN(S(=O)(=O)c2ccccc2)CC1`, the inhibition is -8.07% (inactive).
For `CC(C)CCOc1ccc(C(=O)Nc2cc(S(=O)(=O)N3CCOCC3)ccc2N2CCOCC2)cc1` the value was 3.89% (inactive); for `Cc1ccccc1C#CC1=CC(=O)CC(C)(C)C1`, 4.4% (inactive).
As to `COc1ccc(-c2nc3cc(C)ccn3c2NC2CCCCC2)cc1SC1CCCCC1`, the inhibition was -0.33% (inactive).
For `O=c1[nH]c2ccccc2n1C1CCN(CCOc2ccccc2)CC1` the value was -9.37% (inactive); for `COc1ccc([C@H]2N[C@]3(CCCN(CC4CCCCC4)C3=O)[C@H]3C(=O)N(C)C(=O)[C@@H]23)cc1`, 1.4% (inactive).
Next, `CN(Cc1ccccc1)C(=O)c1cccc(C(=O)N(C)Cc2ccccc2)c1`: -10.2% (inactive); `Cn1cnnc1SCc1nnc(-c2ccccc2Br)o1`: -5.92% (inactive); `COc1cc(C(=O)N2C(=O)c3cccc(N)c3C2=O)cc(OC)c1OC`: 20.9% (active).
With `O=C1C(Cl)=C(Oc2ccccc2)C(=O)c2ccccc21`, the inhibition was 56.9% (active).
For `CN(C)C(CNC(=O)c1cc(Br)c(Br)s1)c1ccco1` (stereo unspecified) the value was 6.8% (inactive).
Next, `O=C(O)COc1ccc(/C=N/O)cc1Br`: 7.44% (inactive).

Source of the values: PubChem BioAssay AID504734 (The Scripps Research Institute Molecular Screening Center, 2011).
